Assay results as given in PubChem BioAssay.
Calls of active or inactive are those of the source. Unless noted, how the calls were made is not given here.

Experiments:
[1] = system: Wnt5a (protein binding on small-molecule microarray); experiment: Wnt5a binders on small-molecule microarray, primary screen, biophysical, 635/667 nm fluorescence (AID 1142); conditions: 635 nm fluorescence, higher = more signal;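 further: fluorescence read at 667 nm with signal to noise per printed feature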
[2] = cell viability in Huh7 cells, primary screen, cytotoxicity control for HCV replication inhibitor project, CellTiter-Glo luminescence, basal, 48 h (AID 1143); conditions: Huh7 HCV replicon, higher = more signal, called active from +8 up or from −8 down;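 further: Huh7 hepatoma cells carrying a hepatitis C replication reporter with no stimulus; test concentration not given here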
[3] = P. aeruginosa biofilm formation inhibitors, primary screen, PAO1 strain, BacTiter-Glo luminescence, LB-PBS (AID 1144); conditions: 12 h, higher = more signal
[4] = CREB reporter modulators without forskolin, primary screen, cell-based, PC12, CRE-LacZ reporter, unstimulated (AID 1145); conditions: no forskolin, luminescence, 4.5 h, higher = more signal, called active from +8 up or from −8 down
[5] = CREB reporter modulators under forskolin, primary screen, cell-based, PC12, CRE-LacZ reporter, forskolin-stimulated (AID 1146); conditions: luminescence, 4.5 h, higher = more signal, called active from +8 up or from −8 down;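 further: PC12 cells with 6xCRE LacZ reporter stimulated by forskolin 10 µM; beta-galactosidase reporter signal reflecting CREB driven transcription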
[6] = target: Streptavidin (Streptomyces avidinii) (UniProt P22629); experiment: streptavidin binders on small-molecule microarray, primary screen, artefact control for SMM compound annotation, biophysical, 635/667 nm fluorescence (AID 1147); conditions: streptavidin binding, higher = more signal;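 further: signal reflects streptavidin binding to arrayed compounds as a control protein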
Chain of Streptavidin (Streptomyces avidinii) (P22629 whole entry, looked up): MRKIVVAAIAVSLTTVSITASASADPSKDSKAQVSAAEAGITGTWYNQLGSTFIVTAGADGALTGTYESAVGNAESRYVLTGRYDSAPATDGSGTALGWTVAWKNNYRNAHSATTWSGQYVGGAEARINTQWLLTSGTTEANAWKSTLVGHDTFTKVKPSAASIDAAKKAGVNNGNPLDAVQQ

[7] = small-molecule binders of probe aInhba, primary screen, biochemical, small-molecule microarray, 635/667 nm fluorescence (AID 1148); conditions: higher = more signal;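 further: score merges 667nm spot fluorescence with signal-to-noise for antibody binding to printed compounds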
Torsin-1A (Homo sapiens) [8] = target: Torsin-1A (Homo sapiens) (UniProt O14656); experiment: torsin A binders from cell lysate, primary screen, small-molecule microarray, wild-type, 635/667 nm (AID 1149); conditions: COS7 hTOR1A-WT lysate, 635 nm fluorescence, higher = more signal
Chain of Torsin-1A (Homo sapiens) (O14656 whole entry, looked up): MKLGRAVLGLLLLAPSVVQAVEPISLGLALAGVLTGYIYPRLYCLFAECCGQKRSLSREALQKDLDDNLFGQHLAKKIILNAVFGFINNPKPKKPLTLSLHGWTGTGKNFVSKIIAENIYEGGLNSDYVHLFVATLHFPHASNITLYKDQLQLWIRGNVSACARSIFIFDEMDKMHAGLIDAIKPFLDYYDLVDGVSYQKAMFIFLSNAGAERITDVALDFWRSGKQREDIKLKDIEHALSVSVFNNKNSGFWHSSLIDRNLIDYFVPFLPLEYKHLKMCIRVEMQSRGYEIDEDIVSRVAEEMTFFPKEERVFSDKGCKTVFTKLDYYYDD

Torsin-1A (Homo sapiens) [9] = target: Torsin-1A (Homo sapiens) (UniProt O14656); experiment: small-molecule binders of mutant TOR1A in lysate, primary screen, cell lysate, small-molecule microarray, COS7 lysate, 635/667 nm fluorescence (AID 1150); conditions: COS7 hTOR1A mutant lysate, 635 nm fluorescence, higher = more signal;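 further: score pools 667 nm emission and signal to noise measuring lysate protein binding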
[10] = system: Sonic hedgehog protein (Shh); experiment: small-molecule binders of Shh protein, primary screen, biochemical, small-molecule microarray, 635/667 nm fluorescence (AID 1151); conditions: small-molecule microarray binding, 635 nm fluorescence; higher = more signal;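 further: Shh protein binding to compounds spotted on small-molecule microarray slides; score combines spot fluorescence intensity with signal-to-noise across triplicate slides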
[11] = E. coli DRC41 culture turbidity changes, primary screen, E. coli filamentation inducer project, strain DRC41, OD650, 48 h (AID 1152);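 further: E. coli MC1000 strain DRC41 lacking acrAB efflux pump and sulA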; conditions: E. coli DRC41 (acrAB sulA), higher = more signal, called active from +8 up or from −8 down
[12] = small-molecule binders of probe aLefty1, primary screen, biochemical, small-molecule microarray, 635/667 nm fluorescence (AID 1153); conditions: higher = more signal;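 further: score merges spot fluorescence with signal-to-noise ratio from the scanned slide images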
[13] = PSAC antagonists in infected red cells, primary screen, cell-based, P. falciparum Indochina, OD700, 1 h (AID 1154); conditions: P. falciparum Indochina infected RBC osmotic lysis, higher = more signal, called active from +8 up or from −8 down
[14] = PSAC antagonists in infected red cells, primary screen, cell-based, P. falciparum Indochina, OD700, 2 h (AID 1155);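 further: lysis reports solute entry through the parasite surface anion channel PSAC; channel blockers reduce lysis of infected cells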; conditions: P. falciparum Indochina infected erythrocytes, osmotic lysis OD700; higher = more signal, called active from +8 up or from −8 down
[15] = osmotic lysis modulators in infected erythrocytes, primary screen, PSAC antagonist project, cell-based, P. falciparum Indochina, OD700, 3 h (AID 1156); conditions: higher = more signal, called active from +8 up or from −8 down
[16] = PSAC antagonists in infected red cells, primary screen, cell-based, P. falciparum Indochina, OD700, 18 h (AID 1157); conditions: P. falciparum Indochina infected erythrocytes, osmotic lysis OD700, 18 h; higher = more signal, called active from +8 up or from −8 down
[17] = modulators of S6 phosphorylation in cells, primary screen, cell-based, A549, cytoblot, luminescence, serum-stimulated (AID 1158); conditions: A549 phospho-S6 cytoblot, 5 h, higher = more signal;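 further: serum-stimulated A549 lung adenocarcinoma cells; signal is phosphorylated S6 detected by cytoblot immunostaining with HRP secondary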
[18] = target: NADPH oxidase 2 (Homo sapiens) (UniProt P04839); experiment: NOX2-dependent H2O2 signal modulators, primary screen, NOX inhibitor project, cell-based, HEK293-NOX2, PMA-stimulated, Amplex Red fluorescence (AID 1159); conditions: 45 min, higher = more signal, called active from +8 up or from −8 down; further: test concentration not given here
Chain of NADPH oxidase 2 (Homo sapiens) (P04839 whole entry, looked up): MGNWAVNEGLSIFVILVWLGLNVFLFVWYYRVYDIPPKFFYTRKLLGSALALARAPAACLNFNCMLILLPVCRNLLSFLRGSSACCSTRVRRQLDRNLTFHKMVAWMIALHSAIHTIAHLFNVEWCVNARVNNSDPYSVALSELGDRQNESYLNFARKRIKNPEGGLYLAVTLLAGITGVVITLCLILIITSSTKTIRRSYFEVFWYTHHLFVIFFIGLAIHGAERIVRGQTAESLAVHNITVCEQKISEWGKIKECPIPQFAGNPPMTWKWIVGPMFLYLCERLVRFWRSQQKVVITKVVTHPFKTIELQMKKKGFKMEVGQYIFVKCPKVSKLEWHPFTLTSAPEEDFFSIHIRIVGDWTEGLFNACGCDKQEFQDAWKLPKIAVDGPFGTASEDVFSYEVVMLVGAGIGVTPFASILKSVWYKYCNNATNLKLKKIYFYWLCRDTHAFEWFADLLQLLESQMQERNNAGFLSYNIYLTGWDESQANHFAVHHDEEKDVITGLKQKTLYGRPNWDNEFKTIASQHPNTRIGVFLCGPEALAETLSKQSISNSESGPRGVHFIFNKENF

[19] = target: NADPH oxidase 4 (Homo sapiens) (UniProt Q9NPH5); experiment: NOX4-dependent H2O2 signal modulators, primary screen, NOX inhibitor project, cell-based, HEK293-NOX4, tetracycline-induced, Amplex Red fluorescence (AID 1160); conditions: 45 min, higher = more signal, called active from +8 up or from −8 down
Chain of NADPH oxidase 4 (Homo sapiens) (Q9NPH5 whole entry, looked up): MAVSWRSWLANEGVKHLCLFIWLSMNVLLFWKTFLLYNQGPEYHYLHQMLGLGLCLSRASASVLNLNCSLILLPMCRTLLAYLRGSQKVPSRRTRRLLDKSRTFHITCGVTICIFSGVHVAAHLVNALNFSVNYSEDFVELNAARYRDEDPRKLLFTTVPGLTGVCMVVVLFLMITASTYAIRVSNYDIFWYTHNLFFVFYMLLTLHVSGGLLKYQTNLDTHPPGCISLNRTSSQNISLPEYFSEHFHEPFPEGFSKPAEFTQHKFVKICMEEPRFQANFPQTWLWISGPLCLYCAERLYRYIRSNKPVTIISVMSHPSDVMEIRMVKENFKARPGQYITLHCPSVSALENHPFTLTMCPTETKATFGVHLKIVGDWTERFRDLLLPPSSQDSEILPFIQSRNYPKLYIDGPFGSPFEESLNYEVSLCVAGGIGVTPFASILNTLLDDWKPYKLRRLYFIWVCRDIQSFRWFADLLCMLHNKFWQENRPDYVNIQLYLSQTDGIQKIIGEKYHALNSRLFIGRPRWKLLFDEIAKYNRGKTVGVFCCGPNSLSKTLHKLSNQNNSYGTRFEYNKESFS

[20] = target: NADPH oxidase 5 (Homo sapiens) (UniProt Q96PH1); experiment: NOX5-dependent H2O2 signal modulators, primary screen, NOX inhibitor project, cell-based, HEK293-NOX5, Amplex Red fluorescence (AID 1161); conditions: HEK293-NOX5, ionomycin, 45 min, higher = more signal
Chain of NADPH oxidase 5 (Homo sapiens) (Q96PH1 whole entry, looked up): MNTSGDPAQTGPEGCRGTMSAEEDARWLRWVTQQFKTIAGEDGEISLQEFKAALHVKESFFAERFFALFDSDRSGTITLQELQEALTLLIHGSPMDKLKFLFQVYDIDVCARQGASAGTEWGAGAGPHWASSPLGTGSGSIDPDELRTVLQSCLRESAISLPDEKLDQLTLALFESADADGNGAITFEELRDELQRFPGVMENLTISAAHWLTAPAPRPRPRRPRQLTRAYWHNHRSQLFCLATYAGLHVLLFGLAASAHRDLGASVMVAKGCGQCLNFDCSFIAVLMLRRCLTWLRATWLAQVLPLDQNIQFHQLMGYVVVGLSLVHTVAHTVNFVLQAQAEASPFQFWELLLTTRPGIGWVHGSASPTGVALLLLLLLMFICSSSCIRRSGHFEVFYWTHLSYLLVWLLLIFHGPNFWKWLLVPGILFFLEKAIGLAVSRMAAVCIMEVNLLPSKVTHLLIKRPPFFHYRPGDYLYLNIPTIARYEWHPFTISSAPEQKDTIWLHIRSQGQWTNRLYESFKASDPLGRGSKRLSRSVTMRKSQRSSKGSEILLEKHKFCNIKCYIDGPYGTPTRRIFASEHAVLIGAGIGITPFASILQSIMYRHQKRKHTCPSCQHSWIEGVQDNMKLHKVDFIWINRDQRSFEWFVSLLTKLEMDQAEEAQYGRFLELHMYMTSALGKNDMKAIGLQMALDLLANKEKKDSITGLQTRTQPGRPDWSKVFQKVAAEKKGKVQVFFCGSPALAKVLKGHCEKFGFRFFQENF

Row | Compound | composite z-score [1] | z-score [2] | z-score [3] | z-score [4] | z-score [5] | composite z-score [6] | composite z-score [7] | composite z-score (Torsin-1A (Homo sapiens) [8]) | composite z-score (Torsin-1A (Homo sapiens) [9]) | composite z-score [10] | z-score [11] | composite z-score [12] | z-score [13] | z-score [14] | z-score [15] | z-score [16] | z-score [17] | z-score [18] | z-score [19] | z-score [20]
1 | O=C(NCCC[N+]1=CC=NC1c1ccccc1)N1CCCc2nc(-c3ccc(Br)cc3)ccc21 (stereo not given) | -0.215 | -2.49 (inactive) | 0.616 (inactive) | -0.888 (inactive) | -0.0384 (inactive) | 0.0054 | -0.118 | 0.291 | 0.405 | 0.322 | 0.315 (inactive) | -0.164 | 5.32 (inactive) | 0.705 (inactive) | 1.5 (inactive) | 0.518 (inactive) | -0.26 | 0.528 (inactive) | -0.261 (inactive) | -1.64
2 | CCOC(=O)[C@H](CC(C)C)NC(=O)CCC1CC(OC(=O)NCc2ccc3c(c2)OCO3)CC2(CCCC(COC(=O)NCCc3ccc(Cl)cc3)O2)O1 (stereo not given in full) | 0.277 | -0.197 (inactive) | -0.0985 (inactive) | 0.737 (inactive) | 0.501 (inactive) | 0.288 | -0.089 | -0.157 | 0.361 | 1.86 | 0.386 (inactive) | 0.213 | 1.83 (inactive) | -0.39 (inactive) | -0.254 (inactive) | -0.144 (inactive) | -0.793 | 0.747 (inactive) | 0.575 (inactive) | 0.301
3 | COC(=O)[C@@H]1CC[C@H](C)[C@@H](c2ccc(C)cc2)N1C(=O)c1ccc(C=NOC[C@@H](O)[C@H]2O[C@@H]3OC(C)(C)O[C@@H]3[C@H]2O)cc1 | 0.0258 | 0.48 (inactive) | -0.0399 (inactive) | 9.08 (active) | 0.413 (inactive) | 0.54 | 0.31 | 0.215 | 0.277 | 0.241 | 1.44 (inactive) | 0.0313 | 0.465 (inactive) | 0.364 (inactive) | 0.107 (inactive) | 0.342 (inactive) | -0.924 | 0.659 (inactive) | 0.589 (inactive) | 0.417
4 | CON=C(C)CCN1CCCCc2nc(C)c(C)cc21 | 0.0272 | 0.559 (inactive) | -0.0896 (inactive) | 0.397 (inactive) | 1.13 (inactive) | -0.0284 | -0.0131 | 1.5 | 0.816 | 0.936 | -1.23 (inactive) | 0.168 | -0.149 (inactive) | -0.117 (inactive) | -0.374 (inactive) | 0.269 (inactive) | -0.834 | -0.0289 (inactive) | -0.0593 (inactive) | -0.836
5 | COC(=O)[C@@H]1CC[C@H](C)[C@@H](c2ccc(Br)cc2)N1C[C@H](O)CN=[N+]=[N-] | -0.106 | -0.999 (inactive) | -1.5 (inactive) | -0.522 (inactive) | -0.369 (inactive) | 0.127 | -0.05 | 0.386 | 0.827 | 0.26 | -0.972 (inactive) | 0.181 | 1.04 (inactive) | 0.852 (inactive) | 0.48 (inactive) | 0.541 (inactive) | 0.928 | -0.855 (inactive) | -1.08 (inactive) | -0.0951
6 | COC(=O)[C@@H]1CC[C@H](C)[C@@H](c2ccc(C)cc2)N1C(=O)c1ccc(C=NO[C@@H](C)c2cc(-c3c(C)cc(C)cc3C)no2)cc1 | 0.153 | -1.31 (inactive) | 0.209 (inactive) | -0.0591 (inactive) | -0.187 (inactive) | 0.152 | -0.0986 | 1.62 | 0.763 | 0.707 | 0.934 (inactive) | -0.242 | 1.12 (inactive) | 0.804 (inactive) | 0.894 (inactive) | 0.662 (inactive) | 0.677 | 0.564 (inactive) | 0.945 (inactive) | 0.406
7 | CON=C[C@@H](OC)[C@H](C)C=CCC(=O)OC | -0.115 | -0.569 (inactive) | 0.157 (inactive) | 0.257 (inactive) | 0.034 (inactive) | -0.0172 | -0.0762 | 0.752 | -0.0215 | 0.183 | -2.24 (inactive) | -0.316 | 0.0283 (inactive) | 0.325 (inactive) | -0.779 (inactive) | 0.22 (inactive) | 0.279 | 0.592 (inactive) | 0.358 (inactive) | -0.945
8 | CC(CCN1CCCCc2nc(C)c(C)cc21)=NO[C@@H](C)c1cc(-c2c(C)cc(C)cc2C)no1 | -0.525 | -3.04 (inactive) | -0.425 (inactive) | 1.9 (inactive) | 1.02 (inactive) | -1.23 | -0.211 | -1.18 | -0.956 | -0.235 | 0.393 (inactive) | -0.196 | 3 (inactive) | 0.49 (inactive) | 1.54 (inactive) | 0.588 (inactive) | 0.13 | -1.79 (inactive) | -0.125 (inactive) | -2.5
9 | C[C@@H]1CC[C@H]2C(=O)N3[C@@H](CC[C@@H](C)[C@@H]3c3ccc(Br)cc3)C(=O)N2[C@H]1c1ccc(Br)cc1 | 0.113 | -1.1 (inactive) | 1.21 (inactive) | 0.198 (inactive) | 0.929 (inactive) | 0.146 | -0.0719 | 1.05 | 0.626 | 0.233 | -1.09 (inactive) | -0.0099 | 4.4 (inactive) | 1.07 (inactive) | 0.121 (inactive) | 0.689 (inactive) | 0.448 | 1.79 (inactive) | -1.8 (inactive) | 0.819
